From article PMC12864922, “TDP-43 directly inhibits mRNA accumulation in neurites through modulation of mRNA stability”
Whole data set: some 9,900 sequences, median “r (bound/input frequency ratio)” near 0.7, cut for the highest 2% near 6.5. Shown is part of a subset that was picked to be rich in the highest values.

B1: ENSMUSG00000032194.294|Kank2 (ssRNA)
RNA: GGGAGUUCUACAGUCCGACGAUCGCUUCGAUAUCCGCAUGCUAAUGGAUGAGAAACUGGGUUGGCUGGUGGGUAGAUGUCAUGAUGGAGUCUUUGCACGUGUAUGAAACAGAAAACCAAACUUCAGGACAGACAGCUGCUGGUGUCUCUGGAUGCUCACAGCCUAGGGCACAUUUGAAAGGUCGUGCUCUGAGCUGAGCCCUGAGUUCCAGCCUUGUAGCCAGCAAGGGAGUUUAUUUAAGGUUCUGGAAGCAUCAGCUAUGACCCAAAGCACACGCUCCUCAGAAAAGCCCCUGUUUCUGUCCUCUUGCGGUCGCACUAGUGUGGAAUUCUCGGGUGUCAAGG
B2: ENSMUSG00000042529.84|Kcnj12 (ssRNA)
RNA: GGGAGUUCUACAGUCCGACGAUCGCUUCGAUAUCCGCAUGCUACCCCACAAAACACAAGAAAACAUUAACAGGUGGUUCAAUUUUUAAAAUUCCUGGUGUGGGGACAGUUGGAAUUCUACUCAGCGCUGCCAGGCAAGCAGCUGGACGGAGAACCCUGAGGGUUCUCAGAGGUCUGUUUUCUCCCUCACGUGGGCCAGGGCCUUAAGCGAGUUGUCAUGCUUAAGGAUGAAUCAGGCUGCUUGUGACCAUGUUAACGAUUCUAAUAAAGUGUCUGGAUGUCUCUUGGGGGUGGGGCCCACUAGCUCUUGCGGUCGCACUAGUGUGGAAUUCUCGGGUGUCAAGG
B3: ENSMUSG00000061578.34|Ksr2|40:50;139:145;150:154 (ssRNA)
RNA: GGGAGUUCUACAGUCCGACGAUCGCUUCGAUAUCCGCAUGCUACCACUCAACUAGGACCAAACUGGGCCAGAGAGGGUCCCAACACACCACACAAGGAGCCACAGACUGAGCACACCACCUCGGACUGUGGAGACCAAGACACAUGCCCAGUGGGCAGACUCAGACUCACACGCUGGACCACACACACCGCAACACACUACACAUGGACAGGGCCAACUGCUAUCCUUCUGCCUGGACGAGCCAGCUGUGGAGUGUCCCAGCUGUGCUAUCCUGGAACACAGAACCAGGAUGGAACCAGAAACCUCUUGCGGUCGCACUAGUGUGGAAUUCUCGGGUGUCAAGG
B4: ENSMUSG00000061578.47|Ksr2|61:67;72:76 (ssRNA)
RNA: GGGAGUUCUACAGUCCGACGAUCGCUUCGAUAUCCGCAUGCUACGGACUGUGGAGACCAAGACACAUGCCCAGUGGGCAGACUCAGACUCACACGCUGGACCACACACACCGCAACACACUACACAUGGACAGGGCCAACUGCUAUCCUUCUGCCUGGACGAGCCAGCUGUGGAGUGUCCCAGCUGUGCUAUCCUGGAACACAGAACCAGGAUGGAACCAGAAACAAUACACCUGCUCCGUUGUCAAGGCUUCUAGGCCAAGGUCAGGGUAGGGAGGUGGGGUGGGUUAAACUUGCAAACAUCCUCUUGCGGUCGCACUAGUGUGGAAUUCUCGGGUGUCAAGG
B5: ENSMUSG00000035202.92|Lars2 (ssRNA)
RNA: GGGAGUUCUACAGUCCGACGAUCGCUUCGAUAUCCGCAUGCUAUUUUACCCUACUGAUGAUGUGUUGUUGCCAUGGUAAUCCUGCUCAGUACGAGAGGAACCGCAGCUAGCUUGUGUCUCCAGUGUCUUUUACCAUCACAGGCCCUGGCUCUGUGCUACCUCCCUAGAAUACCUGUGGUUCAUCACCUUCAGCUCACACUCCAUUCAGACAAUGCUCACUUAGGCCUACAAGCAAGGGAGAGGCUUAAGCACAAGGUCUUUAAGCUUGAUACUGUGCCUGGUCUCAAUGCCUAGAAAUUCCAACUCUUGCGGUCGCACUAGUGUGGAAUUCUCGGGUGUCAAGG
B6: ENSMUSG00000004113.188|Cacna1b (ssRNA)
RNA: GGGAGUUCUACAGUCCGACGAUCGCUUCGAUAUCCGCAUGCUAGCAAUGUUCCUGUAUGUUUCUACCCUGCCUGGGAUGUCCCCAAUGACCCUGGCUCCUCUGCUCAACCAAGUGCCUGAUCUCUGGCUCUGAGCAUCGUGGAUGAGGUACGGCCUCAGGAAGCAUCGGGUGGAUUGGGUGGGAGCUGCUCAGAGCAGCACGGGGGCUUGUGUCUUAGGGACAUUGACAGUGUCCAUCAGCAUGUCAGAGAAGCAGCUGUAGUGCCCGUGUUUCUCCCUGAGUCAUGGGUUCUGAAGAAGCCACUCUUGCGGUCGCACUAGUGUGGAAUUCUCGGGUGUCAAGG
B7: ENSMUSG00000061578.130|Ksr2 (ssRNA)
RNA: GGGAGUUCUACAGUCCGACGAUCGCUUCGAUAUCCGCAUGCUAACCUUUACCAGUUCACCAUCAUUCAUGGCUUCCCCCAAAGUCCCGAGUCCUGAGAACCGGGGCUGUGGCAAGAGAGUUCUGGUGUGUUCUCUCUGUGGGGCUAGCAAUGCCGGGGUUAAGUUCUCCCUCGGUGAUGGAGACGGUCCUGGGUAUGCAUGAUGGGUUACAUGGGUGUGUGUGUGUGUGUAACUGUUUACAAUGGUCUCCCUGCCUCUCACGGGCUGUGUUCCAGGAGAAUGCACAUAGAGAGGUUCUGUGGUCUCUUGCGGUCGCACUAGUGUGGAAUUCUCGGGUGUCAAGG
B8: ENSMUSG00000061578.131|Ksr2 (ssRNA)
RNA: GGGAGUUCUACAGUCCGACGAUCGCUUCGAUAUCCGCAUGCUAACCAGUUCACCAUCAUUCAUGGCUUCCCCCAAAGUCCCGAGUCCUGAGAACCGGGGCUGUGGCAAGAGAGUUCUGGUGUGUUCUCUCUGUGGGGCUAGCAAUGCCGGGGUUAAGUUCUCCCUCGGUGAUGGAGACGGUCCUGGGUAUGCAUGAUGGGUUACAUGGGUGUGUGUGUGUGUGUAACUGUUUACAAUGGUCUCCCUGCCUCUCACGGGCUGUGUUCCAGGAGAAUGCACAUAGAGAGGUUCUGUGGUCUCUGCCUCUUGCGGUCGCACUAGUGUGGAAUUCUCGGGUGUCAAGG
B9: ENSMUSG00000058297.288|Spock2 (ssRNA)
RNA: GGGAGUUCUACAGUCCGACGAUCGCUUCGAUAUCCGCAUGCUAAGAGAGAGAGAGAGAGAGAGAGAGAGAGAGAAAGAGAGAGAGAAUGAGAGAGAAUGAGAGAGAGAAUACCCGAGGGCCACCCUGAUGCCCAGGAAGAGUGAGGGCAGCCCCCUGUGUGGUGGAAGAGGCUGGGCAGCUAGCUACUGGGGACCUUGUGCUGAGGCUUCCAGGACAAAGCCCCAGUCUGGCUCUCCCCCAGCCUCUCAGGGGCACUGGCUGGUCACAUCCACUGAGUAUUGAUCGGUUGGACUUUAGGGAAGCUCUUGCGGUCGCACUAGUGUGGAAUUCUCGGGUGUCAAGG
B10: ENSMUSG00000058297.298|Spock2 (ssRNA)
RNA: GGGAGUUCUACAGUCCGACGAUCGCUUCGAUAUCCGCAUGCUAAGAGAAUACCCGAGGGCCACCCUGAUGCCCAGGAAGAGUGAGGGCAGCCCCCUGUGUGGUGGAAGAGGCUGGGCAGCUAGCUACUGGGGACCUUGUGCUGAGGCUUCCAGGACAAAGCCCCAGUCUGGCUCUCCCCCAGCCUCUCAGGGGCACUGGCUGGUCACAUCCACUGAGUAUUGAUCGGUUGGACUUUAGGGAAGAGCCUCCUCCUUCCCAUUCCUUUCUGCCACCCUGGAAUGGCCACCUUAAUCGUCAUCUCCCUCUUGCGGUCGCACUAGUGUGGAAUUCUCGGGUGUCAAGG
B11: ENSMUSG00000058297.291|Spock2 (ssRNA)
RNA: GGGAGUUCUACAGUCCGACGAUCGCUUCGAUAUCCGCAUGCUAAGAGAGAGAGAGAAAGAGAGAGAGAAUGAGAGAGAAUGAGAGAGAGAAUACCCGAGGGCCACCCUGAUGCCCAGGAAGAGUGAGGGCAGCCCCCUGUGUGGUGGAAGAGGCUGGGCAGCUAGCUACUGGGGACCUUGUGCUGAGGCUUCCAGGACAAAGCCCCAGUCUGGCUCUCCCCCAGCCUCUCAGGGGCACUGGCUGGUCACAUCCACUGAGUAUUGAUCGGUUGGACUUUAGGGAAGAGCCUCCUCCUUCCCAUUCUCUUGCGGUCGCACUAGUGUGGAAUUCUCGGGUGUCAAGG
B12: ENSMUSG00000058297.286|Spock2 (ssRNA)
RNA: GGGAGUUCUACAGUCCGACGAUCGCUUCGAUAUCCGCAUGCUAUGUGUGAGAGAGAGAGAGAGAGAGAGAGAGAGAGAGAGAGAGAAAGAGAGAGAGAAUGAGAGAGAAUGAGAGAGAGAAUACCCGAGGGCCACCCUGAUGCCCAGGAAGAGUGAGGGCAGCCCCCUGUGUGGUGGAAGAGGCUGGGCAGCUAGCUACUGGGGACCUUGUGCUGAGGCUUCCAGGACAAAGCCCCAGUCUGGCUCUCCCCCAGCCUCUCAGGGGCACUGGCUGGUCACAUCCACUGAGUAUUGAUCGGUUGGCUCUUGCGGUCGCACUAGUGUGGAAUUCUCGGGUGUCAAGG
B13: ENSMUSG00000058297.285|Spock2 (ssRNA)
RNA: GGGAGUUCUACAGUCCGACGAUCGCUUCGAUAUCCGCAUGCUAUGUGUGUGUGUGAGAGAGAGAGAGAGAGAGAGAGAGAGAGAGAGAGAGAAAGAGAGAGAGAAUGAGAGAGAAUGAGAGAGAGAAUACCCGAGGGCCACCCUGAUGCCCAGGAAGAGUGAGGGCAGCCCCCUGUGUGGUGGAAGAGGCUGGGCAGCUAGCUACUGGGGACCUUGUGCUGAGGCUUCCAGGACAAAGCCCCAGUCUGGCUCUCCCCCAGCCUCUCAGGGGCACUGGCUGGUCACAUCCACUGAGUAUUGAUCCUCUUGCGGUCGCACUAGUGUGGAAUUCUCGGGUGUCAAGG
B14: ENSMUSG00000061578.129|Ksr2 (ssRNA)
RNA: GGGAGUUCUACAGUCCGACGAUCGCUUCGAUAUCCGCAUGCUAGGUGUGACCUUUACCAGUUCACCAUCAUUCAUGGCUUCCCCCAAAGUCCCGAGUCCUGAGAACCGGGGCUGUGGCAAGAGAGUUCUGGUGUGUUCUCUCUGUGGGGCUAGCAAUGCCGGGGUUAAGUUCUCCCUCGGUGAUGGAGACGGUCCUGGGUAUGCAUGAUGGGUUACAUGGGUGUGUGUGUGUGUGUAACUGUUUACAAUGGUCUCCCUGCCUCUCACGGGCUGUGUUCCAGGAGAAUGCACAUAGAGAGGUUCCUCUUGCGGUCGCACUAGUGUGGAAUUCUCGGGUGUCAAGG
B15: ENSMUSG00000058297.297|Spock2 (ssRNA)
RNA: GGGAGUUCUACAGUCCGACGAUCGCUUCGAUAUCCGCAUGCUAUGAGAGAGAGAAUACCCGAGGGCCACCCUGAUGCCCAGGAAGAGUGAGGGCAGCCCCCUGUGUGGUGGAAGAGGCUGGGCAGCUAGCUACUGGGGACCUUGUGCUGAGGCUUCCAGGACAAAGCCCCAGUCUGGCUCUCCCCCAGCCUCUCAGGGGCACUGGCUGGUCACAUCCACUGAGUAUUGAUCGGUUGGACUUUAGGGAAGAGCCUCCUCCUUCCCAUUCCUUUCUGCCACCCUGGAAUGGCCACCUUAAUCGUCCUCUUGCGGUCGCACUAGUGUGGAAUUCUCGGGUGUCAAGG

biological target: TDP-43 (Homo sapiens, UniProt Q13148 1-414); test: RNA Bind-n-Seq with designed 260-mer pool; 25 mM Tris-HCl, 150 mM KCl, 3 mM MgCl2, BSA (printed 500 mg/mL), 20 units/mL SUPERase IN; pH not stated; 500 nM RNA pool, 1 h, 4 C; TDP-43 5, 50, 500 nM; high values mean tight binding; details: protein: recombinant; tags: SBP (GST cleaved off with PreScission; pGEX-GST-SBP)
In short: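 Binding (R) is the ratio of each oligo's mapped-read-normalized abundance in the bound fraction to its abundance in the input. To obtain it, SBP-tagged recombinant TDP-43 (5, 50 or 500 nM) on streptavidin beads was incubated with 500 nM of an in vitro-transcribed 260-nt 3′ UTR oligo pool for 1 h at 4 °C in 25 mM Tris-HCl, 150 mM KCl, 3 mM MgCl2, BSA and SUPERase IN. The RNA retained after washing was released with biotin, then reverse transcribed, amplified by PCR and sequenced.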

TDP-43, sequence (Q13148 whole entry): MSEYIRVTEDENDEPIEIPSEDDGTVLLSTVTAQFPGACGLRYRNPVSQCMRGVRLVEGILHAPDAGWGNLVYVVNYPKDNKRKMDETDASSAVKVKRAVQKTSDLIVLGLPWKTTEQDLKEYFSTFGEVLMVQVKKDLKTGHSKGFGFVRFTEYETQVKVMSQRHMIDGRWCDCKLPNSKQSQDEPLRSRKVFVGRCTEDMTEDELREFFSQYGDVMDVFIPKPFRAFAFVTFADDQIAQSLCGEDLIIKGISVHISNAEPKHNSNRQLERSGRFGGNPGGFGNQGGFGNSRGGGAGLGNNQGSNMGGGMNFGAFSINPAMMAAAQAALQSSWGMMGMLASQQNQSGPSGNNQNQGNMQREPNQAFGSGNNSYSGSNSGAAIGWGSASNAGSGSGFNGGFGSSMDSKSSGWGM

| Binder | binding signal |
| --- | --- |
| B1 | 0.914 R (bound/input frequency ratio) |
| B2 | 1.71 R (bound/input frequency ratio) |
| B3 | 1.07 R (bound/input frequency ratio) |
| B4 | 0.292 R (bound/input frequency ratio) |
| B5 | 0.689 R (bound/input frequency ratio) |
| B6 | 0.976 R (bound/input frequency ratio) |
| B7 | 6.59 R (bound/input frequency ratio) |
| B8 | 3.31 R (bound/input frequency ratio) |
| B9 | 7.62 R (bound/input frequency ratio) |
| B10 | 3.7 R (bound/input frequency ratio) |
| B11 | 8.35 R (bound/input frequency ratio) |
| B12 | 6.3 R (bound/input frequency ratio) |
| B13 | 7.21 R (bound/input frequency ratio) |
| B14 | 4.45 R (bound/input frequency ratio) |
| B15 | 4.65 R (bound/input frequency ratio) |
